Source: PubChem BioAssay (NCATS)
Where “and” joins values, the source holds several entries; their conditions need not be identical. Identical values can stand only once. Records with an inconclusive call do not appear. Calls of active or inactive are those of the source. Unless noted, calls come from the whole dose curve; as a rule, active = well fitted curve in the direction sought with a large enough effect; inconclusive = small, poorly fitted or top-dose-only effect, or another doubt; inactive = no such curve, though single readings can be large; an effect the other way counts as inactive or inconclusive.

Columns and labels:
[1] = AP1 Signaling Pathway (AID 357; active = well fitted curve in either direction with a large enough effect, not every such curve was filed as active;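 note: ME-180 reporter cells stimulated with EGF at its EC50 level; % is set by controls: 0 for no effect and ±100 for the full control effect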)
Method in brief: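 Read-out was the 460nm/530nm emission ratio (excitation 405nm) after CCF4 loading for 2.5 hours at room temperature. Cells carried an AP-1-driven beta-lactamase reporter, were stimulated with EC50 EGF plus compound for 5 hours, and AC50 values came from titrations.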

[2] = NFAT Signaling Pathway (AID 444; active = well fitted curve in either direction with a large enough effect, not every such curve was filed as active;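 note: carbachol stimulus at about its EC50 of 1 µM final; % is set by controls: 0 for no effect and ±100 for the full control effect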); conditions: Jurkat NFAT-bla M1, carbachol, beta-lactamase ratio, 5 h; at 17.2 µM (top of the series)
Method in brief: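 Jurkat cells with NFAT-driven β-lactamase reporter and co-expressed M1 receptor, stimulated with carbachol (final 1 uM, ~EC50), compound titration, 5 h at 37 °C. CCF4 loaded 1 h at RT; 460/530 nm ratio gave %activity and AC50.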

[3] = Stat Signaling Pathway (AID 446; active = well fitted curve in either direction with a large enough effect, not every such curve was filed as active;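 note: ME-180 cervical cancer cells given 40 pM IL-6 alongside compound; SIE-controlled beta-lactamase reporter measured as 460/530 nm FRET emission ratio; % is set by controls: 0 for no effect and ±100 for the full control effect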)
Method in brief: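 Reporter line: ME-180 cervical carcinoma, SIE-beta-lactamase. Treatment: compound with 40 pM IL-6, 5 hrs, 37 C, in low-serum OPTI-MEM with 10 mM HEPES pH 7.3. Detection: 460/530 nm fluorescence.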

[4] = biological target: Glucocorticoid receptor (Homo sapiens) (UniProt P04150); experiment: GR-GFP Redistribution (AID 450;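 active = compounds whose dose series gives a full or clear partial fitted curve of increased nuclear translocation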; note: potency is the fitted concentration of half-maximal effect); conditions: U2OS GR-GFP nuclear translocation, laser cytometry, 2 h
Sequence of Glucocorticoid receptor (Homo sapiens) (P04150 whole entry, looked up, the tested form may be a part): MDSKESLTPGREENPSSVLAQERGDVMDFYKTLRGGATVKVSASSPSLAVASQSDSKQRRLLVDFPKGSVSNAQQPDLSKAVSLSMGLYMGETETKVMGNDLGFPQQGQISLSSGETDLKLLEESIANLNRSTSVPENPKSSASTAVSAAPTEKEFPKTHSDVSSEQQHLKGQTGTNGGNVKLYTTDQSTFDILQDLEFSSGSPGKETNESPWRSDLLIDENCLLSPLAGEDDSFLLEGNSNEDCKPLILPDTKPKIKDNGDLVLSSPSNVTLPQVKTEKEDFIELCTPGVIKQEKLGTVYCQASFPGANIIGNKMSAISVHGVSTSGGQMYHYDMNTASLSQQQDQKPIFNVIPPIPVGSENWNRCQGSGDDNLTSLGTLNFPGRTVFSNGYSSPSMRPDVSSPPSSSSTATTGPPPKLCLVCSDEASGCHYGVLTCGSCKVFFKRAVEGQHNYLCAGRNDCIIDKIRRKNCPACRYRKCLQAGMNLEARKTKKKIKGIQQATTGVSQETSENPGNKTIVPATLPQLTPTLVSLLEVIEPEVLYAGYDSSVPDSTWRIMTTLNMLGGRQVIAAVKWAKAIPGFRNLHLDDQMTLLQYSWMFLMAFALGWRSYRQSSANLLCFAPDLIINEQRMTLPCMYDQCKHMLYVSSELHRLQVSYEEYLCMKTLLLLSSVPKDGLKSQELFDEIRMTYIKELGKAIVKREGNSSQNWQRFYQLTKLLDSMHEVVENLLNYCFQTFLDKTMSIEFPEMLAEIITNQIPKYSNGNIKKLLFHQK

[5] = biological target: Glucocorticoid receptor (Homo sapiens) (UniProt P04150); experiment: GR-EFC Redistribution (AID 451; calls by dose curve; note: potency is the fitted concentration of half-maximal effect); conditions: CHO-K1 GR-EFC translocation, beta-gal luminescence, 2 h
Method in brief: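 CHO-K1 cells expressing nuclear EA and GR-ED fragments of b-gal; compounds titrated up to 46 uM final, 2 h at 37 C. GR nuclear translocation read as complemented b-gal luminescence after 1 h RT detection.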

[6] = biological target: Mitogen-activated protein kinase 10 (Mus musculus) (UniProt Q61831); experiment: JNK3 AlphaScreen Assay (AID 530; active = well fitted curve in either direction with a large enough effect, not every such curve was filed as active;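 note: kinase came from lysate of stimulated human HepG2 cells; signal reports phosphorylation of biotinylated GST-cJun 1-79 at Ser73 with 10 µM ATP; % is set by controls: 0 for no effect and ±100 for the full control effect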)
Method in brief: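 qHTS format: compounds tested as titrations against IL-1beta/TNF-alpha-activated HepG2 lysate JNK3 with biotin-GST-cJun substrate and 10 uM ATP at room temperature. Loss of anti-phospho-cJun AlphaScreen signal indicates inhibition.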

[7] = biological target: 3',5'-cyclic-AMP phosphodiesterase 4B (Homo sapiens) (UniProt Q07343); experiment: qHTS Assay for Inhibitors of PDE-IV (AID 607; active = well fitted activation curve with a large enough effect in the main read-out, with a control signal flat, not every such curve was filed as active; note: % of control where 0% means no effect)
Sequence of 3',5'-cyclic-AMP phosphodiesterase 4B (Homo sapiens) (Q07343 whole entry, looked up): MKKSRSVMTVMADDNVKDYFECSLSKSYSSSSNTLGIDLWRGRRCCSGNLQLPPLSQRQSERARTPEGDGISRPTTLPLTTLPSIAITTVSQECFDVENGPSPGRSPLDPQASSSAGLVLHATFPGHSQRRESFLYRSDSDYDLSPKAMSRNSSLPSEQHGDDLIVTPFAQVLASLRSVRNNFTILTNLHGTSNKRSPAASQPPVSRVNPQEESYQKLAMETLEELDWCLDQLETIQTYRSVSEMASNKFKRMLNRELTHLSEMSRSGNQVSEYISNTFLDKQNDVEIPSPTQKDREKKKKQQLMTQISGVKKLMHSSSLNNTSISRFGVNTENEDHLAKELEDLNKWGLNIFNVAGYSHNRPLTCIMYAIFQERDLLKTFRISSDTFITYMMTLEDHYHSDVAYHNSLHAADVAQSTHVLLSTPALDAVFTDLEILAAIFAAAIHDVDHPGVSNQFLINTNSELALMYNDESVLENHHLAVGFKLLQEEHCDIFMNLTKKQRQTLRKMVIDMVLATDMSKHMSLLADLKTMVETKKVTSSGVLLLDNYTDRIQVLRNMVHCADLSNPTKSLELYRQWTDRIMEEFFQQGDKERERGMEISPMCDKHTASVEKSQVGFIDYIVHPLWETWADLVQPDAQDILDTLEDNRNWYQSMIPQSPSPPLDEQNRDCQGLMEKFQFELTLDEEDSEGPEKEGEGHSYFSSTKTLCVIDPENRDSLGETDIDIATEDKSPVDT
Method in brief: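 Cell-based read-out of cAMP via a modified cyclic nucleotide-gated channel and membrane potential dye (535/590 nm) in HEK293 cells expressing PDE4 endogenously. Compounds tested up to 22.9 uM final; 100 uM RO 20-1724 reference.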

[8] = qHTS Assay for Lipid Storage Modulators (AID 1519; calls by dose curve); conditions: Drosophila S3 cells, BODIPY lipid droplet/cell ratio, laser cytometry, cells loaded with oleic acid
Method in brief: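 Cells seeded at 5,000 per well were treated with compounds over a concentration series and loaded with oleic acid (400 uM, as added). Lipid droplet fluorescence (488 nm excitation, 500-530 nm channel) was read by laser-scanning cytometry and normalized to 20 uM Triacsin C.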

[9] = biological target: ATP-dependent 6-phosphofructokinase (Trypanosoma brucei brucei) (UniProt O15648); experiment: qHTS Assay to Find Inhibitors of T. brucei phosphofructokinase: hit validation (AID 492961); note: % is set by controls: 0 for no effect and ±100 for the full control effect
Sequence of ATP-dependent 6-phosphofructokinase (Trypanosoma brucei brucei) (O15648 whole entry, looked up): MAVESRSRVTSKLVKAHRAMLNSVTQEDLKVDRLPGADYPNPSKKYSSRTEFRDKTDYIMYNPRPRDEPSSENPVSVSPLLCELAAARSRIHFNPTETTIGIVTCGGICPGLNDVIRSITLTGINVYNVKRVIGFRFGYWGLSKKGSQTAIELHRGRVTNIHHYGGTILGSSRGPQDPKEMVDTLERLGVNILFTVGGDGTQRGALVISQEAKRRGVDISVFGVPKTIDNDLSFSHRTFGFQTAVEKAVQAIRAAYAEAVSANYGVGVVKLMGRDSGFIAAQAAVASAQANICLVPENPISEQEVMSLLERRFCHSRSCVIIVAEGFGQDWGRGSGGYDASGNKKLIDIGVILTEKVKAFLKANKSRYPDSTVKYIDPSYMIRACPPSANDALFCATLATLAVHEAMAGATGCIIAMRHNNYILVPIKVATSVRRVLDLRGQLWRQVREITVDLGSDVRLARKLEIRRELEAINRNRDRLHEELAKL
Method in brief: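 Luminescence from ADP-Glo reports ADP generated as T. brucei PFK (1.25 nM) phosphorylates 0.5 mM fructose-6-phosphate using 0.1 mM ATP. Reactions ran 45 min at room temperature, pH 8.0.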

[10] = biological target: Luciferin 4-monooxygenase (Photinus pyralis) (UniProt P08659); experiment: Biochemical firefly luciferase enzyme assay for NPC (AID 624030);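 note: purified P. pyralis luciferase at 10 nM with luciferin and ATP substrate; 0% = DMSO and -100% = full luciferase inhibition by PTC124 control; nearly all actives have a fitted effect of over 70% in size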
Sequence of Luciferin 4-monooxygenase (Photinus pyralis) (P08659 whole entry, looked up): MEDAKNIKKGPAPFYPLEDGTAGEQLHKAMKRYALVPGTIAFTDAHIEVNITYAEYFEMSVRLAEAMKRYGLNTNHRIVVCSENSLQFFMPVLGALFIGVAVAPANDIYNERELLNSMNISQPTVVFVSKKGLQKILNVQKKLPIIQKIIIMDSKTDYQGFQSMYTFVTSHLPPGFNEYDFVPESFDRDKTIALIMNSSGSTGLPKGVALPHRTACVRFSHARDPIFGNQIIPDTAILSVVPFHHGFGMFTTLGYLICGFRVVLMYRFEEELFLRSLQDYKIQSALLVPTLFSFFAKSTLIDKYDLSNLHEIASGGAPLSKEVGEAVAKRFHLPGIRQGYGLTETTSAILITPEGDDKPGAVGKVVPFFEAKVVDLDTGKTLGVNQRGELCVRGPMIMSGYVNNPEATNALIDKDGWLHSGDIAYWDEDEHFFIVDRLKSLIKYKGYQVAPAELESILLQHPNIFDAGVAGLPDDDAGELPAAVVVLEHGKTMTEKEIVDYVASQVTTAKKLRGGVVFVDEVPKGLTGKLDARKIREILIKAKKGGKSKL
Method in brief: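 Purified P. pyralis luciferase at 10 nM in 50 mM Tris Acetate (final), luminescence read within 5 minutes of enzyme addition to compounds. Activity normalised to PTC124 versus DMSO; concentration-response curves classed by r2, magnitude and activity.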

[11] = qHTS profiling for inhibitors of Plasmodium falciparum proliferation (AID 504749); note: potency is the fitted concentration of half-maximal effect;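 for activity, negative = inhibition: 0% = DMSO vehicle and full inhibition = artemisinin control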; for all read-outs here: nearly all actives have a fitted effect of over 60% in size; conditions: P. falciparum in erythrocytes, SYBR Green DNA, 72 h; for activity, negative = inhibition: at 12.8 µM (top of the series)
Method in brief: (§1)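 Readout was DNA-dye fluorescence from lysed cultures, ex 485/em 535 nm. Parasitized red cells had grown 72 h with compound; data scaled between 0.29 uM artemisinin and DMSO wells and corrected using vehicle-only plates.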

C2A = experiment: as above; conditions: P. falciparum in erythrocytes, SYBR Green DNA, 72 h; series mostly up to 28.7 µM
Method in brief: as §1

CP256 = experiment: as above; conditions: P. falciparum in erythrocytes, SYBR Green DNA, 72 h; series mostly up to 28.7 µM
Method in brief: as §1

CP262 = experiment: as above; conditions: P. falciparum in erythrocytes, SYBR Green DNA, 72 h; series mostly up to 28.7 µM
Method in brief: as §1

[12] = biological target: Cytochrome P450 1A2 (Homo sapiens) (UniProt P05177); experiment: p450-cyp1a2 (AID 410; calls by dose curve; note: potency is the fitted concentration of half-maximal effect;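 for activity change, negative = inhibition: -100% = full effect of reference inhibitor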)
Sequence of Cytochrome P450 1A2 (Homo sapiens) (P05177 whole entry, looked up): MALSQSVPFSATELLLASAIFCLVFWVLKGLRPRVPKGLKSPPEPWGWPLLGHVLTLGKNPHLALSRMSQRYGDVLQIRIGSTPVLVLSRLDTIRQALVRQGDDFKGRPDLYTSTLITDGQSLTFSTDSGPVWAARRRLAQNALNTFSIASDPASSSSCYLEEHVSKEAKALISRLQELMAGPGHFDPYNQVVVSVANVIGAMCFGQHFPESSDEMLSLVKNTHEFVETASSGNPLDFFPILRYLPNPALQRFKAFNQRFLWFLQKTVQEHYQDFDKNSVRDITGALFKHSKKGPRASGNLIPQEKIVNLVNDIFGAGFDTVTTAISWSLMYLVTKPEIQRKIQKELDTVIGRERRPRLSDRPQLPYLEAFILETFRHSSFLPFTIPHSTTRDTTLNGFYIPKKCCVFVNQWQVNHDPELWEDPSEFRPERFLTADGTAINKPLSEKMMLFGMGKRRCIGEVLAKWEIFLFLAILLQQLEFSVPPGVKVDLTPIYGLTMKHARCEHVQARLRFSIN
Method in brief: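 Inhibition was calculated relative to 57 uM furafylline (full inhibition). The reaction used human CYP1A2 at 20nM with Luciferin-ME at its Km, 100uM, driven by an NADPH-regenerating system for 60 min at room temperature.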

[13] = biological target: Ubiquitin carboxyl-terminal hydrolase 1 (Homo sapiens) (UniProt O94782); experiment: Inhibitors of USP1/UAF1: Pilot qHTS (AID 504865); note: nearly all actives have a fitted effect of over 35% in size; note: potency is the fitted concentration of half-maximal effect
Sequence of Ubiquitin carboxyl-terminal hydrolase 1 (Homo sapiens) (O94782 whole entry, looked up): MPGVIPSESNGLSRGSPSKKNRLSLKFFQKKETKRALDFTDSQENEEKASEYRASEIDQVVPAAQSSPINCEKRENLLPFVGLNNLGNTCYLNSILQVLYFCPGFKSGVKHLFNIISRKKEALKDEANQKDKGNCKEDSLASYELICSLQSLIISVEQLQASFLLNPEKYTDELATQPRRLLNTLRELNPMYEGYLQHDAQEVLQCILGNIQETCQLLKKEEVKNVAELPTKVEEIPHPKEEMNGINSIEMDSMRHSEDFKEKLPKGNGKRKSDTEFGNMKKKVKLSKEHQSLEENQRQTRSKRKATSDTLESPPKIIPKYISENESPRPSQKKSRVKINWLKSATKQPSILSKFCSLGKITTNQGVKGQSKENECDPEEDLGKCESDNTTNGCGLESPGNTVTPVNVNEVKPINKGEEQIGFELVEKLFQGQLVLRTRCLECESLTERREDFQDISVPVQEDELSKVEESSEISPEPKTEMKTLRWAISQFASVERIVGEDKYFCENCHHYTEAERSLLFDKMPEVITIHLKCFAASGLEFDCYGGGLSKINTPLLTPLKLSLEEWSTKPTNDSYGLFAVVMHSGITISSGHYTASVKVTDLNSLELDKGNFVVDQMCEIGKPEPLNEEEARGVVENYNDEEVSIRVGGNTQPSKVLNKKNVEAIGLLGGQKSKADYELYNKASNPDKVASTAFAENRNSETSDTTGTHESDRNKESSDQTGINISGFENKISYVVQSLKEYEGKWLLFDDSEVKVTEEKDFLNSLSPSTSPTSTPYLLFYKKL
Method in brief: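 1nM USP1/UAF1 + cpd, 15 min RT; start w/ Ub-Rho 150nM final; kinetic FL 480/540 nm, 6 reads q60 s. Buffer 50mM HEPES pH 7.8, 0.5mM EDTA, 1mM TCEP, 0.01% Tween-20, 0.1 mg/ml BSA.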

CP217 = experiment: qHTS profiling for inhibitors of Plasmodium falciparum proliferation (AID 504749); note: nearly all actives have a fitted effect of over 60% in size; note: potency is the fitted concentration of half-maximal effect;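 for activity, negative = inhibition: 0% = DMSO vehicle and full inhibition = artemisinin control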; conditions: P. falciparum in erythrocytes, SYBR Green DNA, 72 h; series mostly up to 28.7 µM
Method in brief: as §1

CP252 = experiment: as above; conditions: P. falciparum in erythrocytes, SYBR Green DNA, 72 h; series mostly up to 12.8 µM
Method in brief: as §1

[14] = biological target: Cytochrome P450 3A4 (Homo sapiens) (UniProt P08684); experiment: qHTS Assay for Activators of Cytochrome P450 3A4 (AID 885); note: nearly all actives have a fitted effect of over 65% in size
Sequence of Cytochrome P450 3A4 (Homo sapiens) (P08684 whole entry, looked up): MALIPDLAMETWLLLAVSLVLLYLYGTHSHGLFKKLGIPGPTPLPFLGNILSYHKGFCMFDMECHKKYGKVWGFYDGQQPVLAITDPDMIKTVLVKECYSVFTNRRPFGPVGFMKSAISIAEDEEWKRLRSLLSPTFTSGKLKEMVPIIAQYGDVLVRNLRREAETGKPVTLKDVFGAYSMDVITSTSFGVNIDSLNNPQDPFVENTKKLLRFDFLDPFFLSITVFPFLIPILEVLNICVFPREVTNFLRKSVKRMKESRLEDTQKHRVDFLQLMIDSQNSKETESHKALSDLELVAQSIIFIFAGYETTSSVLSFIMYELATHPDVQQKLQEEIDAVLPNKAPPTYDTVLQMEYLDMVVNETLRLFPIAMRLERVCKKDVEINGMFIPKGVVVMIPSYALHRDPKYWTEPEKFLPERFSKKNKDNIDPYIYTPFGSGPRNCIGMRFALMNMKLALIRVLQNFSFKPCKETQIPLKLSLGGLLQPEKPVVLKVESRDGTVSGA
Method in brief: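 Signal was normalized against complete inhibition by 57 uM ketoconazole. The reaction used 20nM CYP3A4 with 25uM Luciferin-PPXE, 10-min compound preincubation and a 60-min NADPH-supported step at RT.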

[15] = measured here: cell count channel max response
[16] = measured here: lipid channel max response

COc1ccc2c(c1OC)CN1CCc3cc4c(cc3[C@H]1C2)OCO4
outcome [1]: inactive | activity change, negative = inhibition [2]: -25.2% (inactive) | outcome [3]: inactive | Potency [4]: > 20.6 µM (inactive) | Potency [5]: > 20.6 µM (inactive) | outcome [6]: inactive | Potency [7]: inactive | activity change, negative = inhibition ([8]; at 25.7 µM (top of the series)): -2.73% (inactive) | max response [8, 15]: -16.8% | max response [8, 16]: -19% | Potency [9]: inactive | Potency [10]: inactive | Potency ([11]; parasite line A): 2 µM (active) | Potency (C2A): 2.24 µM (active) | Potency (CP256): 3.16 µM (active) | Potency (CP262): 1.61 µM (active)

C[C@@H]1O[C@H](O[C@@H]2C=C3CC[C@H]4[C@@H](CC[C@]5(C)[C@@H](c6ccc(=O)oc6)CC[C@]45O)[C@@]3(C)CC2)[C@@H](O)[C@H](O)[C@@H]1O
Potency [12]: inactive | activity change, negative = inhibition [2]: -39.6% (active) | Potency [4]: > 20.6 µM (inactive) | Potency [5]: > 20.6 µM (inactive) | outcome [6]: inactive | activity change, negative = inhibition ([8]; at 25.7 µM (top of the series)): -8.45% (inactive) | max response [8, 15]: -11.6% | max response [8, 16]: -25.4% | Potency [9]: inactive | Potency [13]: inactive | Potency [10]: inactive | activity, negative = inhibition ([11]; parasite line A): -2.59% (inactive) | activity, negative = inhibition ([11]; parasite line B): -11.4% (inactive) | Potency (C2A): inactive | Potency (CP217): inactive | Potency (CP252): inactive | Potency (CP256): inactive

Clc1ccc(CO[C@@H](Cn2ccnc2)c2ccc(Cl)cc2Cl)cc1
outcome [1]: inactive | Potency [4]: > 20.6 µM (inactive) | Potency [14]: inactive | activity change, negative = inhibition ([8]; at 25.7 µM (top of the series)): -6.08% (inactive) | max response [8, 15]: -18.5% | max response [8, 16]: -19.5%

COc1cc2c(cc1O)C[C@H]1c3c(cc(O)c(OC)c3-2)CCN1C
Potency [12]: 2.51 µM (active) | activity change, negative = inhibition [2]: -8.08% (inactive) | Potency [4]: > 20.6 µM (inactive) and > 46 µM (inactive) | Potency [5]: > 20.6 µM (inactive) and > 46 µM (inactive) | outcome [6]: inactive | Potency [7]: inactive | Potency [14]: inactive | activity change, negative = inhibition ([8]; at 25.7 µM (top of the series)): 0.193% (inactive) | max response [8, 15]: 3.24% | max response [8, 16]: 4.01% | Potency [13]: inactive

CN[C@@H](C)[C@H]1CC[C@@H](N)[C@@H](O[C@@H]2[C@@H](O)[C@@H](O[C@H]3OC[C@@](C)(O)[C@@H](NC)[C@@H]3O)[C@H](N)C[C@@H]2N)O1 (tested in a mixture with another compound)
outcome [1]: inactive | outcome [6]: inactive | Potency [7]: inactive | activity change, negative = inhibition ([8]; at 25.7 µM (top of the series)): -2.96% (inactive) | max response [8, 15]: -4.43% | max response [8, 16]: -11.6% | Potency [9]: inactive | Potency [13]: inactive | Potency [10]: inactive | activity, negative = inhibition ([11]; parasite line A): 3.71% (inactive) | Potency (C2A): inactive | Potency (CP217): inactive | Potency (CP252): inactive | Potency (CP256): inactive | Potency (CP262): inactive

CCCCCCCCCc1ccc(O)cc1
outcome [6]: inactive | Potency [14]: inactive | activity change, negative = inhibition ([8]; at 57.5 µM (top of the series)): 4.47% (inactive) | max response [8, 15]: 4.78% | max response [8, 16]: 11%

CCN(CC)C(=O)N[C@H]1C=C2c3cccc4[nH]cc(c34)C[C@@H]2N(C)C1
outcome [1]: inactive | outcome [3]: inactive | Potency [4]: > 20.6 µM (inactive) | Potency [5]: > 20.6 µM (inactive) | outcome [6]: inactive | Potency [7]: inactive | activity change, negative = inhibition ([8]; at 25.7 µM (top of the series)): -1.39% (inactive) | max response [8, 15]: -15.1% | max response [8, 16]: -15.7% | Potency [13]: 35.5 µM (active)
